# D3 ag – qHTS of D3 Dopamine Receptor Agonist: qHTS; AID 652048, 2013; D3R DiscoveRx beta-arrestin cells, luminescence, 90 min; 410,000 tested, 0.58% active; max activation, %; in the data active = max activation above about 30%; also: 0% is about no effect
# Target sequence (P35462 whole entry, looked up): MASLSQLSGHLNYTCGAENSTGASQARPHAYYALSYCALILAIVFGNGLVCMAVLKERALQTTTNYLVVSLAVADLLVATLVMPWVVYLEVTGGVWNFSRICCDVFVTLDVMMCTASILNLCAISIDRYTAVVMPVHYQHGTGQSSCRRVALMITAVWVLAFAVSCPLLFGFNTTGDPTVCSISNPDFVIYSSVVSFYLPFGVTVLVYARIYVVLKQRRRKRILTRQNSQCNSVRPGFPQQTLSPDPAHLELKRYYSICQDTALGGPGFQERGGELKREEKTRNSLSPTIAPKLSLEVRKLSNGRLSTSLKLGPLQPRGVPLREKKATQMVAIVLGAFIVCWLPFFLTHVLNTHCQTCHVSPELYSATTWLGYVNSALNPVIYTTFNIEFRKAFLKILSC
#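 Agonist-mode cell screen: cells plated at 1500/well and incubated overnight at 37 °C, then exposed to library compounds for 90 min at 37 °C. Detection reagent was added for 30–60 min at room temperature, and luminescence was read.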
# ERG-DNA inh – qHTS for Small Molecule Inhibitors of the ERG Ets/DNA interaction | Transcriptional regulator ERG (Homo sapiens), P11308 | fluorescence polarization, His-ERG Ets domain / labelled DNA | Potency, µM (titrated, usually from 76.9 µM), inactives show top-dose FP activity, negative = inhibition, hits mostly inhibitors | 370,000 tested, 0.028% active; active = well fitted inhibition curve with a large enough effect in the polarisation, with a control signal flat; inconclusive = small, poorly fitted or top-dose-only effect, or effect the other way, or a change in a side signal; inactive = no such curve, though single readings can be large or run the other way; the % refers to the polarisation;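 also: polarization taken with two DNA probes labelled with fluorescein and Texas red; potency is read from the fitted curve at half-maximal effect; % of control where 0% means no effect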
#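 His-tagged ERG Ets domain (1 uM in the protein solution; 300mM KCl, 50mM Tris-HCl, 1mM EDTA, 1mM DTT, pH 7.5) received compound, then a probe mix of 5 nM fluorescein-DNA and 100nM Texas-615-DNA. Fluorescence polarization was read for both dyes.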
# D1 ag – Allosteric Agonists of the Human D1 Dopamine Receptor: qHTS. AID 504660, 2011. 360,000 tested, 1% active. HEK293 T-REx D1 cells, calcium flux, agonist mode. D(1A) dopamine receptor (Homo sapiens), P21728. activation, % at 2 µM; in the data active = activation above about 30%; also: 0% is about no effect
#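 Inducible HEK293 T-REx D1 cells, force-coupled to calcium signalling, were plated at 4000 cells/well with tetracycline and held overnight at 30 C. After no-wash calcium dye loading, compound-evoked calcium rise over 180 s flagged agonists.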
# D3 antag – qHTS of D3 Dopamine Receptor Antagonist: qHTS; D(3) dopamine receptor (Homo sapiens), P35462; D3R cells, DiscoveRx beta-arrestin luminescence, antagonist mode; hits give low values; max response, negative = inhibition, %; 360,000 tested, 2.5% active; in the data active = max response below about -50%; inconclusive = no clear call, values can overlap the other calls; also: % is scaled to controls: 0 for no effect and ±100 for the full control effect
#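 Cells expressing the human receptor were seeded at 1500 cells/well, incubated overnight at 37 degrees C in 5% CO2, then exposed to library compounds with dopamine controls for 90 minutes at 37 degrees C before luminescent detection.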
# D1 antagonist – Antagonist of Human D 1 Dopamine Receptor: qHTS. D(1A) dopamine receptor (Homo sapiens), P21728. HEK293 TREx D1 cells, calcium flux, dopamine EC80; hits give low values. activity change, negative = inhibition, % at 10 µM. 360,000 tested, 3.2% active; in the data active = activity change below about -30%; also: % is scaled to controls: 0 for no effect and ±100 for the full control effect
#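 Tetracycline-induced HEK293 T-REx cells with force-coupled D1 receptor were loaded with a no-wash calcium dye. Compound was added after a 10 s baseline and read kinetically for 180 s; EC80 dopamine was then added and calcium flux followed another 180 s.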
# D1 PAM – Potentiators of Human D1 Dopamine Receptor: qHTS; D(1A) dopamine receptor (Homo sapiens), P21728; HEK293 TREx D1 cells, calcium flux, dopamine EC20 potentiation; potentiation, % at 10 µM; 360,000 tested, 0.036% active; in the data active = potentiation above about 30%; also: 0% is about no effect
# Numbers without * were called inactive; ? = inconclusive; . = not tested or not shown. An excerpt weighted towards active compounds, which were near 6.1% of everything screened.
SMILES,D3 ag,ERG-DNA inh,D1 ag,D3 antag,D1 antagonist,D1 PAM
CC(=O)CSc1ccc(-c2nc3cc(C)c(C)cc3[nH]2)cn1,-2,-1%,2,4,11,-3
O=C(NC(=S)Nc1ccc(CN2CCOCC2)cc1)c1ccc([N+](=O)[O-])cc1Cl,-16,4%,8,-78*,2,-3
O=C(NC(=S)NCCC1=CCCCC1)c1ccc(Br)o1,-13,0%,4,-9,-32*,-5
CC(N)c1csc(NC(=O)Nc2cccc(C(F)(F)F)c2)n1 (stereo not given),-19,.,.,-54*,.,.
CC(C)(C)C#CCn1c(/C=[N+](\[O-])C2CCCCC2)nc2ccccc21,0,-3%,0,5,-9,-1
Cc1cccc(NC(=S)N2CCN(Cc3ccccc3)CC2)c1C,-3,-2%,2,-7,-10,1
COc1ccc(NC(=O)N(CCC(C)C)C(C)c2ccccn2)c(OC)c1 (stereo not given),-5,-7%,3,-53*,-7,0
CS(=O)(=O)N1CCCC(C(=O)Nc2ccc(F)cc2)C1 (stereo not given),-1,-8%,7,-8,7,-4
O=C(Nc1ccc(CN2CCCCC2)cc1)c1ccc(Br)o1,-15,-5%,3,-62*,-16,-10
Cc1cccc(-n2c(Cc3ccccc3)n[nH]c2=S)c1,-3,9%,1,4,-40*,-5
O=C(c1ccccc1Cl)N1CCN(Cc2ccc3c(c2)OCO3)CC1,-26,12%,5,-20,-10,2
O=C(Nc1cccc(F)c1)N1CCC(n2c(=O)[nH]c3ccccc32)CC1,-38,-20%,3,-19,21,4
Cn1cc(CC(=O)NC2CCCCC2)c2ccccc21,2,-2%,2,3,-26,-8
CCn1c(SCC(=O)N/N=C/C=C\c2ccco2)nc2ccccc21,0,16%,3,-28,-35*,-6
CC(=O)[C@H]1CC[C@H]2[C@@H]3CC=C4C[C@@H](O)CC[C@]4(C)[C@H]3CC[C@]12C,4,3%,1,-7,13,-2
COc1ccccc1CNC(=O)CN1C(=O)NC2(CCCc3ccccc32)C1=O (stereo not given),-3,14%,2,-3,-38*,-11
CCOC(=O)C1=C(C)NC(=S)N(C(C)=O)C1c1ccc(Cl)cc1 (stereo not given),-7,.,4,?,-9,-5
Cc1cccc(NC(=O)c2cccc(NC(=O)Cc3cccs3)c2)c1,8,9%,5,-3,-48*,-7
CCNc1ccc(Br)cc(C(=O)/C=C/c2c(Cl)cccc2Cl)c1=O,-4,-2%,2,-66*,-10,-7
COc1ccc2[nH]cc(C(O)CN3CCN(c4ccccc4F)CC3)c2c1 (stereo not given),-25,-1%,18,-63*,-62*,-15
O=C1c2ccccc2C(=O)c2c1cccc2N1CCCC1,-2,9%,0,2,-2,-10
CCOC(=O)N1CCN(C(=O)c2ccc3c(c2)N(C)C(=O)/C(=C\c2ccc(OCC)c(OC)c2)S3)CC1,46*,0%,3,63,-18,-10
CC1C/C(=N\NC(=S)NCc2ccccc2)CC(C)(C)C1 (stereo not given),-21,4%,6,-56*,-16,-4
CCOC(=O)c1ccc(N2C(=O)CC(N3CCOCC3)C2=O)cc1 (stereo not given),-2,7%,2,-16,-1,1
Cc1ccc(C(C)C)c(OCC(=O)OCc2c(C)noc2C)c1,0,-2%,2,-26,-3,-5
SMILES,D3 ag,ERG-DNA inh,D1 ag,D3 antag,D1 antagonist,D1 PAM
COc1ccc(-c2cnnn2-c2ccc(NC(=O)c3ccc(S(=O)(=O)N4CCCCC4)cc3)cc2)cc1OC,26,3%,6,27,-34*,-8
c1ccc(-n2ncc3c(N4CCN(CCOc5cccc6ccccc56)CC4)ncnc32)cc1,40*,2%,1,-10,-10,2
Cn1cccc1/C=C1\SC(=Nc2ccccc2)NC1=O,-13,-6%,0,?,2,0
Nc1c(C(=O)Nc2ccc(Br)cc2)sc2nc(-c3ccncc3)ccc12,-15,47%,10,.,7,-6
Cc1ccc(CNc2cnccn2)s1,0,-8%,4,7,6,-2
Cc1ccc(N(CC(=O)Nc2ccc(Br)c(C)c2)S(=O)(=O)c2cccs2)cc1,-2,-6%,3,.,-52*,-3
Cc1ccc(CNC(=O)CSc2c3c(nc4cc(Cl)ccc24)CCCC3)o1,-1,14%,0,-76*,-5,-5
Cc1ccc(CN2CCN(C(=O)/C=C/[C@H]3O[C@@H](n4cc(C)c(=O)[nH]c4=O)C[C@@H]3O)CC2)cc1,-6,.,.,-17,.,.
O=C(Nc1c(-c2ccccc2)nc2ccccn12)c1ccccc1,4,-10%,6,7,2,-2
CCc1nc(SCC(=O)N2CCCC2)c2ccccc2n1,4,.,0,-12,-1,-6
C(=C\c1nc(N2CCCCCC2)c2ccccc2n1)/c1ccccc1,18,13%,7,18,-2,-5
CNc1cccc(-c2cccc(O)c2)n1,-15,.,.,-53*,.,.
Cc1cccc(CN2CCN(CC(=O)O)C2=O)c1,-1,-2%,3,-109*,33,5
N#Cc1c(N2CCCCC2)nc(N)c2c(N)nc3c(c12)CC(c1ccccc1)O3 (stereo not given),1,4%,0,0,-1,4
CCOC(=O)C1CCCN(Cc2ccc3c(c2)OCO3)C1 (stereo not given),-32,-4%,0,-100*,10,-8
CCC(=O)Nc1cccc(-c2ccc(N3CCC(C)CC3)nn2)c1,0,13%,0,-21,-3,-11
COc1ccc(CNC/C=C/c2ccccc2)cc1,-5,-2%,11,-80*,6,-2
O=C(Cc1ccccc1)N/N=C/c1ccc(-c2ccc([N+](=O)[O-])cc2)o1,1,6%,5,3,-54*,-9
COc1ccc(NC(=O)COC(=O)c2cnccn2)cc1Cl,0,1%,0,3,-27,-3
